# The campaign covered roughly 120,000 compounds. About 5,300 (4.4%) were called active. Inconclusive results (about 22%) are left out. Shown is part of a subset that was picked to be rich in actives. Entries that show only a call come without a potency. A number with no mark means an inactive call. Calls follow the shape of the dose curve; as a rule, active = well fitted inhibition curve with a large enough effect; inconclusive = small, poorly fitted or top-dose-only effect; inactive = no such curve, though single readings can be large or run the other way.
# Test: qHTS Primary assay for Inhibitors of Plasmodium falciparum Dd2 growth in vitro; also: nearly all actives have a fitted effect of over 65% in size
# Settings: P. falciparum Dd2 growth, SYBR Green, 72 h; series mostly up to 28.9 µM
# Method in brief: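 Readout: SYBR Green fluorescence, 485 nm excitation, 535 nm emission, after ~16 h lysis at 37C. Before that, Dd2-infected red cells (2.5% hematocrit) grew 72 h with compound, 29 uM top final concentration.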
# Potency is read from the fitted curve at half-maximal effect.
SMILES,Potency,"activity, negative = inhibition"
O=C(Cc1cccc(F)c1)N1CCCC(Cc2nncn2-c2ccccc2)C1 (centres undefined),inactive,
COc1ccc(-n2nc(C)c([C@H]3C=C[C@@H](OC(=O)Nc4cccc(F)c4)C3)c2C)cc1,10 µM (active),
CCC1=Nc2cc(C(=O)NCC(C)c3ccccc3)ccc2Sc2ccc(C)cc21 (centres undefined),11.2 µM (active),
COc1ccc(-c2onc(C)c2C(=O)NCc2ccc3c(c2)OCO3)cc1,inactive,
CCOc1ccc(C(=O)N2CCN(c3cc(-c4cccs4)[nH]n3)CC2)cc1,inactive,
Cc1ccc(C(=O)N2CCC(CCC(=O)N3CCc4ccccc4C3)CC2)cc1,inactive,
O=C(c1nc(-c2cccnc2)c2cnccn12)N1CCN(c2ncccn2)CC1,inactive,
CCN(CC)C(=O)C(NC(=O)c1ccc(OC)cc1)C1CCN(C(=O)c2ccc(F)cc2)CC1 (centres undefined),inactive,
COc1ccccc1CNC(=O)CN1CCCC(CO)(CC2CC2)C1 (centres undefined),inactive,
Cc1c(Cl)cccc1NC(=O)CCS(=O)(=O)c1ccc2c(c1)oc(=O)n2C,3.16 µM (active),
Cc1cccc(CN2CCc3ncc(C(=O)NCc4ccccc4)n3CC2)n1,,9.88% [at 44.1 µM]
COc1ccccc1-c1cc([C@H]2CN3CC[C@H]2C[C@@H]3CNCc2cccc(C#N)c2)n(C)n1,inactive,
CCN1CCCC1CNC(=O)CCC1CCN(Cc2ccc(Cl)o2)CC1 (centres undefined),inactive,
O=C1CCN(C(=O)C2CCN(C(=O)NC3CCCCC3)CC2)CCCCCCN1,inactive,
O=C(Cc1ccsc1)N1CCC(c2n[nH]c(=O)n2Cc2ccc(F)cc2)CC1,inactive,
COCc1cc(C[C@@H]2CC[C@H](O)[C@@H](CN(C)C)O2)no1,inactive,
COc1cccc(-c2nc(N3CCOCC3)cc3c2CN(CC2CC2)C3=O)c1,11.2 µM (active),
COc1ccc2[nH]c3c(c2c1)CCNC31CCN(C(=O)c2ccnn2C)CC1,inactive,
COCC(=O)N(C1CCOCC1)C1CCN(S(=O)(=O)c2ccccc2C)CC1,inactive,
COc1cc2c(cc1OC)C(CNC(=O)c1cccc(Cl)c1)N(C(=O)Nc1ccccc1)CC2 (centres undefined),inactive,
CC(C)c1nc(C2Cc3ccccc3N2S(=O)(=O)c2cn(C)cn2)no1 (centres undefined),inactive,
O=C(C1CCCC1)N1CC2(CCCN(C3CCCCC3)C2)Cc2ccccc21 (centres undefined),7.94 µM (active),
COc1cccc(CN2CCc3nc(SCC(=O)Nc4ccccc4)[nH]c(=O)c3C2)c1,inactive,

SMILES,Potency,"activity, negative = inhibition"
Cc1ccc(-c2cc(N3CCCN(C(=O)COc4ccccc4)CC3)n[nH]2)cc1C,inactive,
Cc1cccc(C)c1-c1nc(C(=O)NCc2ccc(F)cc2)n2ccccc12,inactive,
O=C(NC[C@H]1C[C@@H]2CCN1C[C@@H]2CN1CCN(c2ncccn2)CC1)c1ccc(C(F)(F)F)cc1,inactive,
COc1cccc(-c2nc(CS(=O)(=O)CC(=O)N3CCN(c4cc(C)ccc4C)CC3)c(C)o2)c1,inactive,
COc1ccc(-c2ccc3ncn(Cc4ccccc4)c(=O)c3n2)cc1OC,inactive,
COc1ccc(/C=C/c2nc(C#N)c(NCc3ccc(F)cc3)o2)cc1OC,inactive,
O=C1CSC2(CCN(S(=O)(=O)c3ccc(F)cc3)CC2)N1Cc1ccco1,inactive,
O=C(C1CCN(c2nc(-c3ccccc3)nc3c2CCC3)CC1)N1CCC[C@H]1CO,8.91 µM (active),
C[C@@]1(O)CCN(Cc2cc(=O)n3[nH]cnc3n2)C[C@@H]1O,inactive,
COc1ccc(-c2cc(CC3(N(Cc4ccc(CO)o4)Cc4ccc(CO)o4)COC3)no2)cc1,inactive,
CCn1cc(-c2ccccc2)cc1C(=O)NCc1ccccn1,inactive,
NS(=O)(=O)c1ccc(NC(=O)COc2ccc(S(=O)(=O)NC3CCCCC3)cc2)cc1,inactive,
COc1cccc(CC(=O)N2CCC(c3nc(CCOc4ccc(F)cc4)no3)C2)c1 (centres undefined),inactive,
CCn1c(=O)c2ccnn2c2ccc(C(=O)NC3CCCCC3)cc21,inactive,
CC(C)c1ccc(CNC(=O)c2noc(-c3ccc[nH]c3=O)n2)cc1,inactive,
COc1ccc(-c2cc([C@H]3CN4CC[C@H]3C[C@@H]4CNC(=O)C3CC3)n(C)n2)cc1OC,inactive,
COc1ccc(-n2nc(C)c([C@@H]3C=C[C@@H](NC(=O)Nc4ccccc4)C3)c2C)cc1,10 µM (active),
CN1CC2(CCN(C(=O)c3cccn3C)CC2)CC1C(=O)N1CCOCC1 (centres undefined),inactive,
COc1ccccc1-c1cc([C@H]2CN3CC[C@H]2C[C@@H]3CNC(=O)c2ccco2)nc(C)n1,10 µM (active),
O=C(NC1CCNC1)C1CCN(c2nc(-c3ccccc3)nc3c2CCC3)CC1 (centres undefined),7.08 µM (active),
Cc1nn(-c2ccc(C(C)C)cc2)c(C)c1[C@@H]1C=C[C@@H](NC(=O)CC2(CC(=O)O)CCCC2)C1,inactive,
CCCCC(CC)CNC(=O)C1CCN(S(=O)(=O)c2cccc3nsnc23)CC1 (centres undefined),inactive,
O=C(NC1CCCN(c2cc(-c3ccc(Cl)cc3)[nH]n2)C1)c1ccccc1F (centres undefined),inactive,

SMILES,Potency,"activity, negative = inhibition"
O=C(NCCn1ccn2nc(-c3ccc(F)cc3)cc2c1=O)c1ccco1,inactive,
CCC(C(=O)Nc1ccc2c(c1)CN(Cc1cc(F)cc(F)c1)C(=O)CO2)c1ccccc1 (centres undefined),6.31 µM (active),
CCOC(=O)c1c(C)[nH]c(CCC(=O)NCCCN2CCN(c3cc(C)ccc3C)CC2)c1C,10 µM (active),
O=C(Cc1ccccc1)N1[C@H]2CC[C@@H]1c1cnc(-c3ccc(F)cc3)nc1C2,inactive,
O=C(CCc1cccnc1)N1CCc2c(n(CCOc3ccccc3)n(-c3ccccc3)c2=O)C1,inactive,
COc1ccc(-c2nc(Cn3c(=O)cc(C)c4c(C)nn(-c5ccccc5)c43)c(C)o2)cc1OC,inactive,
COc1ccc(-c2cc([C@H]3CN4CC[C@H]3C[C@@H]4CNC(=O)c3ccccc3)n(C)n2)cc1OC,11.2 µM (active),
CC(=O)Nc1cccc(-c2nnc3n2CCCC3)c1,inactive,
COc1cc2c(cc1Oc1cccc(N(C)C)c1)NC(=O)C21CCN(Cc2ccccn2)CC1,inactive,
CC[C@H]1CN2CC[C@H]1C[C@@H]2CNC(=O)c1ccc(N(C)C)cc1,inactive,
CCN(CC)CCNC(=O)Cn1ncc2c3ccccc3n(Cc3ccccc3C)c2c1=O,10 µM (active),
CC1=C(c2ccc(Cl)cc2)S(=O)(=O)N=C1N1CCN(c2cc(C)ccc2C)CC1,inactive,
CCn1ncc(N2CCCC(CC(=O)NCc3ccc(OC)cc3)C2)cc1=O (centres undefined),inactive,
O=C(N[C@H]1CCOC[C@H]1C1CCOCC1)c1cccc2nccnc12,inactive,
O=C1NCCOCCN(C(=O)Nc2ccccc2)[C@@H]2CCCC[C@H]12,inactive,
CC(C)NC(=O)Cc1ccc(N(Cc2cccc(F)c2)C(=O)c2ccco2)cc1,inactive,
COc1ccc(-c2cc([C@H]3CN4CC[C@H]3C[C@@H]4CNS(=O)(=O)Cc3ccccc3)n(C)n2)cc1OC,11.2 µM (active),
Cn1c(C(=O)Nc2cccc(C(F)(F)F)c2)cc2c(=O)n3ccccc3nc21,inactive,
N#Cc1cccc(NC(=O)NC[C@H]2C[C@@H]3CCN2C[C@@H]3CN2CCN(c3ncccn3)CC2)c1,inactive,
Cc1nc(N(C)C)ncc1C(=O)N[C@@H]1CCOC[C@H]1Oc1ccccn1,inactive,
O=C(c1cnccn1)N1CC2CC(C1)[C@H]1CCCC(=O)N1C2 (some centres undefined),inactive,
Cc1cc(N2CCCC(Cn3cc(Cc4ccccc4)nn3)C2)nc(N)n1 (centres undefined),12.6 µM (active),
C[S+](=O)([O-])N1CCC(Cn2ccc3c(N4CCOCC4)nc(-c4cccc(O)c4)cc32)CC1,inactive,

SMILES,Potency,"activity, negative = inhibition"
CC(C)CCN1CCC(N2CCN(C(=O)C3CCC3)CC2)C1=O (centres undefined),inactive,
COC(=O)c1cc2occc2n1Cc1nc(-c2ccccc2C)oc1C,inactive,
Cc1cnc(C(=O)N(C)C2CCc3nnc(C)n3CC2)cn1 (centres undefined),inactive,
CCCn1c2ccccc2c2cnn(CC(=O)NCCCOC(C)C)c(=O)c21,inactive,
CCC(CC)c1cc([C@H]2CN3CC[C@H]2C[C@@H]3CNC(=O)NCc2ccccc2)nc(-c2ccncc2)n1,0.631 µM (active),
COc1ccc(O[C@H]2COCCN(S(=O)(=O)c3c(C)noc3C)C2)cc1,inactive,
Cc1cccc(-c2cccc(CN)c2)c1,11.2 µM (active),
COc1ccc(-c2noc([C@@H](C)NCc3ccc(F)cc3)c2C(=O)O)cc1,inactive,
O=C(c1cccc(Cl)c1)N1CCN(c2cc(-c3cccs3)[nH]n2)CC1,inactive,
CC(C)(C)c1csc(NC(=O)C[C@H]2NC(=O)c3ccccc3NC2=O)n1,inactive,
COc1ccc(CCNC(=O)c2ccc3c(c2)sc2nc(-c4ccc(C)cc4)cn23)cc1OC,inactive,
CCN1CCN(CCCNC(=O)c2ccc3c(c2)sc2nc(-c4ccc(OC)cc4)cn23)CC1,3.16 µM (active),
Cc1ccc(CNC(=O)c2ccc(OC3CCN(S(C)(=O)=O)CC3)c(Cl)c2)s1,inactive,
COc1cccc(CNC(=O)Cn2c(C)cc3nc4n(c(=O)c32)CCCC4)c1,inactive,
CC(C)Cc1ccc(S(=O)(=O)N2CCCC2c2nncn2Cc2ccncc2)cc1 (centres undefined),inactive,
CCC(CC)C(=O)NC[C@H]1O[C@H](Cc2cc(-c3ccc(F)cc3)on2)CC[C@@H]1O,inactive,
Cn1cc(CNC(=O)C[C@@H]2C[C@H]3O[C@H](CNC4CCCC4)[C@@H](O)[C@H]3O2)cn1,inactive,
CCOC(=O)c1c(NC(=O)/C=C/c2ccc(OC)cc2)sc2c1CCC(C)C2 (centres undefined),inactive,
Cc1cccc(C(=O)Nc2ccc(-c3nc4ccccc4s3)c(C)c2)c1,inactive,
NC(=O)CCNC(=O)C1=C[C@@H](NC(=O)CC2(CC(=O)O)CCCC2)[C@@H](O)[C@H](O)C1,inactive,

# From PubChem BioAssay AID1347417 (National Center for Advancing Translational Sciences (NCATS), 2020)
